Structures are written as SMILES. Records with an inconclusive call do not appear. Values without a mark were called inactive. Activity calls are given as the source filed them. The call rests on the fitted dose curve; in most records, active means well fitted cell-killing curve with a large enough effect; inconclusive means small, poorly fitted or top-dose-only effect; inactive means flat fitted curve, though single readings scatter.

The nature of this experiment: Cell Viability - LYMP2-011 (AID 969).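 Further: 0% = DMSO only and full inhibition = 92 µM tetraoctylammonium bromide; nearly all actives have a fitted effect of over 60% in size.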 The settings on record: LYMP2-011 lymphoblastoid cells viability; series mostly up to 92.2 µM; viability change, negative = cytotoxic: at the top concentration. The text has this: NIH Chemical Genomics Center [NCGC]
NIH Molecular Libraries Screening Centers Network [MLSCN]
National Institutes of Environmental Health Sciences [NIEHS]
National Toxicology Program [NTP]
We have developed a 1536-well cell-based assay for quantitative high throughput screening (qHTS) against a number of cell lines to determine in vitro cytotoxicity of small molecules. This particular assay uses a human lymphoblastoid cell line (LYMP2-011) purchased from Coriell Institute for Medical Research.
NCGC Assay Protocol Summary:
The CellTiter-Glo luminescent cell viability assay (Promega) is a homogeneous method to measure the number of viable cells in culture. The end point readout of this assay is based on quantitation of intracellular ATP, an indicator of metabolic activity, using the luciferase reaction. Luciferase catalyzes the oxidation of beetle Luciferin to oxyluciferin and light in the presence of ATP. The luminescent signal is proportional to amount of ATP present.
Using the CellTiter-Glo luminescent cell viability assay, the amount of cellular ATP was measured in the lymphoblastoid cell line with complete culture medium following compound treatment for 24 hours. The assay was performed in opaque white Kalypsys 1536-well plates. In the screen, tetraoctylammonium bromide was used as positive control. Library compounds were measured for their ability to cause acute toxicity in the cell line, as reflected by a decrease in intracellular ATP levels, in a concentration-dependent manner. […] AC50 values were determined from concentration-response data modeled with the standard Hill equation.
qHTS protocol for CellTiter Glo lymphoblastoid cellular assay
[Step] [Parameter] [Value] [Description]
1. Reagent; 5 uL; 2500 lymphoblastoid cells/well
2. Time; 5 hr; 37 C incubation
4. Controls; 23 nL; Tetraoctylammonium bromide 6.4pM to 92 uM
5. Time; 24 hr; 37 C incubation
6. Reagent; 5 uL; CellTiter Glo reagent
7. Time; 30 min; Room Temperature
8. Detection; Luminescence; Viewlux plate reader
Keywords: cell viability, cytotoxicity, lymphoblastoid cell line, luminescence, NTPHTS, NTPHTS_NCGC, NIEHS, DSSTox, MLSMR, MLSCN, NIH Roadmap, qHTS, NCGC
On to `COc1ccc2c(c1)c(CC(=O)O)c(C)n2C(=O)c1ccc(Cl)cc1`, for which the “viability change, negative = cytotoxic” value is -5.44%.

For the compound `Cc1cn([C@H]2C[C@H](N=[N+]=[N-])[C@@H](CO)O2)c(=O)[nH]c1=O`, the “viability change, negative = cytotoxic” value was -1.84%.

As for `COc1ccc2[nH]cc(CCNC(C)=O)c2c1`, the “viability change, negative = cytotoxic” value is -1.03%.

In the case of `NCCS(=O)(=O)O`, the “viability change, negative = cytotoxic” value was -1.25%.

Take `Nc1c2c(nc3ccccc13)CCCC2`: the “viability change, negative = cytotoxic” value is -14.1%.

Take `Nc1ccn([C@H]2CC[C@@H](CO)O2)c(=O)n1`: the “viability change, negative = cytotoxic” value was -0.335%.

For the compound `CCC1(c2ccccc2)C(=O)NCNC1=O`, the “viability change, negative = cytotoxic” value was -0.233%.

For `O=c1c(-c2ccc(O)cc2)coc2cc(O)cc(O)c12`, the “viability change, negative = cytotoxic” value was -8.6%.

In the case of `NS(=O)(=O)c1cc2c(cc1Cl)NCNS2(=O)=O`, the “viability change, negative = cytotoxic” value was 7.16%.

For the compound `CC(C)NCC(O)c1ccc(O)c(O)c1` (stereo not drawn), the “viability change, negative = cytotoxic” value is 2.34%.

For `O=c1[nH]cc(F)c(=O)[nH]1`, the “viability change, negative = cytotoxic” value is -22.5%.

`N[C@@H](Cc1c[nH]c2ccc(O)cc12)C(=O)O`: the “viability change, negative = cytotoxic” value is -8.03%.

In the case of `Cc1ccc(-c2cc(C(F)(F)F)nn2-c2ccc(S(N)(=O)=O)cc2)cc1`, the “viability change, negative = cytotoxic” value was -16.6%.

With `CC(C)C(=O)Nc1ccc([N+](=O)[O-])c(C(F)(F)F)c1`, the “viability change, negative = cytotoxic” value is -16.4%.

With `Clc1ccc(C(c2ccccc2Cl)C(Cl)Cl)cc1` (stereo not drawn), the “viability change, negative = cytotoxic” value was -5.19%.

As for `Cn1c(=O)c2[nH]cnc2n(C)c1=O`, the “viability change, negative = cytotoxic” value was -1.96%.

In the case of `Cc1cn([C@H]2C=C[C@@H](CO)O2)c(=O)[nH]c1=O`, the call was inactive.

Regarding `Cn1c(=O)c2c(ncn2C)n(C)c1=O`, the “viability change, negative = cytotoxic” value was -5.63%.

These data come from PubChem BioAssay (NCATS).
